# aSyn 5UTR act = Activators via SNCA 5'UTR binding, MLPCN; alpha-synuclein 5'UTR reporter, activators screen; activity score, % (tested at 7.5 µM), hits read low; 300,000 compounds, 7.1% hits; AID 1814; in the data active means activity score below about -60%
# Starred values were filed as active, the others as inactive. A selection follows.
SMILES,aSyn 5UTR act
CC(/C=N\NC(=O)CN1CCN(Cc2ccccc2)CC1)=C\c1ccco1,-94*
Cc1ccc(NC(=S)NNC(=O)c2nn(C)cc2Cl)cc1,-90*
Cc1cc(C(=O)Nc2ccc(N3CCOCC3)c(Cl)c2)c(C)o1,-180*
Cc1nc2ccc(NC(=O)C3COc4ccccc4O3)cc2s1 (stereo not drawn),-141*
COc1ccc(C(=O)CNc2ccc3ccccc3c2)cc1,-70*
COc1cc(/C=N/OCC(=O)NC2CCCCC2)ccc1OCc1ccccc1,-97*
COc1cccc(NC(=O)c2ccc(NC(=O)C(C)(C)C)cc2)c1,-189*
S=C(NNC(=S)Nc1ccccc1)Nc1ccccc1,-145*
NC(=O)c1sc2nc(-c3ccco3)ccc2c1N,-62*
O=C(Nc1ccc(Br)cn1)c1ccc2ccccc2c1,-83*
COc1ccc(C(=O)N/N=C/c2sc3ccccc3c2O)cc1,84
COC(=O)c1ccc(Nc2cc(C)nc3ccccc23)cc1,65
CCSc1ncc(/C=N/Nc2ccccc2)n1C,-109*
Cc1ccc(N/N=C(\C#N)C(=N)N2CCCCC2)cc1,-91*
Cc1ccc2oc(-c3ccco3)nc2c1,-137*
CCOc1ccccc1C(=O)Nc1nnc(C(C)C)s1,-176*
O=C(/C=C1\NC2(CCCC2)Cc2ccccc21)C(=O)N/N=C/c1ccccc1O,74
CN1/C(=C/C=C(/C#N)C(N)=O)C(C)(C)c2ccccc21,-146*
N#Cc1cn(-c2ccccc2)nc1-c1cc2ccccc2oc1=O,-63*
Cc1cccc(NCCC(=O)c2ccc(Br)cc2)c1,-94*
O=C(COc1ncnc2cc(Cl)ccc12)c1ccc2c(c1)OCCO2,-92*
COc1cc(/C=C2\CCC/C(=C\c3ccc(O)c(OC)c3)C2=O)ccc1O,-394*
Cc1cc(C)c2nc(NC(=O)c3cc(C)on3)sc2c1,-89*
O=C(NCc1cccnc1)Nc1ccc(Br)cc1,-79*
Cc1cc(SCC(=O)c2cccc([N+](=O)[O-])c2)nc(=O)[nH]1,-91*
SMILES,aSyn 5UTR act
Cc1ccc(NC2=C(N3CCOCC3)C(=O)c3ccccc3C2=O)cc1,-84*
Cc1ccc(-c2noc(CSc3ccccc3)n2)cc1,-84*
COc1ccc(-c2csc(Nc3ncccc3C)n2)cc1,-118*
S=C(NN=C(C1CC1)C1CC1)Nc1ccccc1,-63*
COC(=O)c1c(NC(=O)c2ccc(C)o2)sc2c1CCCCC2,-184*
COc1ccccc1OCCCCOc1ccccc1F,-71*
